# Source: PubChem
# PfHsp90 yeast 2 – growth inhibition of yeast expressing Plasmodium Hsp90. AID 504621. S. cerevisiae expressing PfHsp90, BacTiter-Glo ATP, 48 h; yeast lacking PDR1 and PDR3 efflux regulators. inhibition, % at 9.4 µM. 310,000 tested, 0.32% active;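 active = every replicate shows inhibition above about 80%, whatever the replicate mean, limit read from the data; inconclusive = mean inhibition reaches the set limit but some replicate falls short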;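 note: 0% = DMSO neutral controls and 100% = 20 µM radicicol positive controls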
# NALP1 inh – NALP1 inhibition; S. cerevisiae NALP1/ASC/caspase-1 growth, X-gal OD620, 72 h; inhibition, % at 10 µM; 280,000 tested, 0.61% active; AID 2071; in the data active = inhibition mostly above about 24%, no sharp cut-off; inactive = mostly below about 32%
# TIM10 inh – inhibits growth of TIM10 yeast strain; 330,000 tested, 1.4% active; S. cerevisiae TIM10 strain growth, BacTiter-Glo luminescence, 24 h; inhibition, % at 10 µM;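 active = inhibition of 40% or more at the single tested concentration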;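 note: wild-type TIM10 isogenic control strain grown at permissive 25 °C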
# NALP3 yeast inh – inhibitors of NALP3 inflammasome in yeast | Yeast reconstituted NLRP3/ASC/caspase-1, beta-gal luminescence, 24 h | inhibition, % at 10 µM | 330,000 tested, 0.39% active;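 active = inhibition of 50% or more; inactive = inhibition below 50%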;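 note: plate controls were induced DMSO wells for no effect and uninduced yeast grown without galactose for full effect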
# tim10-1 inh – growth inhibitors of tim10-1 mutant yeast; 330,000 tested, 2.2% active; S. cerevisiae tim10-1 ts strain growth, BacTiter-Glo, 24 h; inhibition, % at 20 µM;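 active = inhibition of at least 40%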;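 note: mutant grown at 25 °C; 0% = DMSO wells with yeast and 100% = wells holding no yeast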
# tim23-1 inh – tim23-1 yeast growth inhibition | S. cerevisiae tim23-1 growth, BacTiter-Glo luminescence, 24 h | inhibition, % at 20 µM | 330,000 tested, 1.3% active | AID 463212;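 active = growth inhibition of the mutant yeast at or above 50%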;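 note: temperature-sensitive mutant grown at 25 °C; plate controls were DMSO-treated mutant yeast for no effect and medium wells lacking yeast for full effect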
# An asterisk follows results filed as active; ? = inconclusive; . = no result shown. The list is not random: actives were taken first. Their share in the collection is about 4.2%.
SMILES,PfHsp90 yeast 2,NALP1 inh,TIM10 inh,NALP3 yeast inh,tim10-1 inh,tim23-1 inh
OCCOCCn1c(C2CCCN2c2nc(-c3ccc(F)cc3)cs2)nc2cc(Cl)c(Cl)cc21 (stereo not given),110*,.,0,18,1,-4
Cc1nc2ccccc2c(=O)n1/N=C/c1cn[nH]c1-c1ccccc1,.,41*,9,1,30,21
CN(C)CCCN(C(=O)CCOc1ccccc1)c1nc2c(F)cccc2s1,-38,52*,.,.,.,.
O=C(O)c1cccc(NN=C2c3ccccc3-c3ccccc32)c1,106*,-1,.,.,.,.
COc1ccc(C(=O)C(CCCCC(CN(C)C)C(=O)c2ccc(OC)cc2)CN(C)C)cc1 (stereo not given),7,25*,6,8,-5,3
Cc1ccc(NC(=O)Nc2ccc3c(c2)CCC3)cc1,6,38*,16,32,-6,8
OC(CNCCc1ccc(C(F)(F)F)cc1)COc1cccc2ccccc12 (stereo not given),.,103*,-41,28,39,-60
COc1ccccc1N1CCN(CCCCOc2cccc3ccccc23)CC1,27,54*,8,36,2,10
COc1cc(NC(=O)C2C3CCC(O3)C2C(=O)O)cc(OC)c1 (stereo not given),-22,20,-1,13,9,0
CCOC(=O)CNC(=O)CSc1nc(C)cc(C)c1C#N,4,37*,-5,10,9,2
COc1ccc(OC)c(Cc2nnc(CCC(=O)N3CCN(C4CCCC4)CC3)o2)c1,-13,15,2,16,16,8
Cc1ccc2nc(-c3cccc(NS(C)(=O)=O)c3)cc(-c3ccccc3)c2c1,100*,13,17,2,12,35
O=c1oc(CCCO)cc2ccccc12,2,.,-5,5,-4,1
Cc1cc(C)cc(NC(=O)CSc2nc(CSc3ccc(Cl)cc3)cc(=O)[nH]2)c1,2,34*,-16,-3,7,6
Cc1ccc(C(=O)/C=C/c2ccc(F)cc2)o1,8,20,12,2,12,18
Nc1cccc(Oc2c(F)c(F)c(Oc3cccc(N)c3)c(F)c2F)c1,85*,-4,13,41,-51,47
Cc1nc(NC2=NCN(Cc3ccccc3)CN2)nc2ccccc12,.,32*,.,.,.,.
CCOC(=O)C1=C(C)N(C)C(=S)N(C)C1c1ccc(OC)cc1 (stereo not given),.,1,13,-4,32,23
O=C(COC(=O)C1CC2CCCC(C1)C2=O)NC1CCCCC1 (stereo not given),-12,.,-7,25,5,6
O=C(COC(=O)c1ccco1)NCCc1ccc(Cl)cc1,-2,.,7,6,3,14
CCOC(=O)c1nc2ccccc2c(=O)[nH]1,-2,43*,-11,11,5,9
Cc1nn(-c2ccc(Cl)cc2Cl)c(=O)c2ccccc12,-3,-6,-3,37,20,8
COc1ccccc1N1CCN(C(c2cccs2)C(C)NC(=O)c2ccncc2)CC1 (stereo not given),1,.,-6,1,4,19
CCOC(=O)c1cc(C)n(CCc2ccccc2)c1C,62,-7,6,16,13,15
COc1ccc(NC(=S)NCCc2ccccc2)c(C)c1,-4,4,-14,15,19,12
SMILES,PfHsp90 yeast 2,NALP1 inh,TIM10 inh,NALP3 yeast inh,tim10-1 inh,tim23-1 inh
CCCCC(CC)CNC(=O)C1CC=CCC1C(=O)O (stereo not given),0,29,-6,6,8,12
CN(C)c1ccc(C=c2c3ccccc3n3c2cc(-c2ccccc2)[n+]3C)cc1,105*,.,.,.,.,.
COc1ccc(C2=CC3=C(Br)C(=O)C(C)(O)C(=O)C3=CO2)cc1 (stereo not given),107*,4,16,8,24,34
Cc1ccc2nc(-c3ccc(NS(=O)(=O)c4ccc(F)cc4)cc3)sc2c1,109*,18,16,39,32,32
Cc1cccc2sc(N(CCCN(C)C)C(=O)c3sc4ccccc4c3Cl)nc12,6,54*,16,23,20,11
CC(c1nccs1)N(C)C(=O)CCc1nnc(CCc2ccccc2)o1 (stereo not given),-5,5,18,3,11,12
CCCCC[C@@H]1C=C(C(=O)O)[C@H](c2ccc(Br)cc2)N1S(=O)(=O)c1ccc(C)cc1,-17,.,16,-9,17,30
CC(C)c1ccc(C(CC(=O)O)NC(=O)c2cccs2)cc1 (stereo not given),14,20,-6,-2,10,7
COCCNC(=O)c1csc2c1CCCC2,1,26,-1,20,4,18
CCOC(CNCc1cc(C)c2[nH]c3ccccc3c2c1C)OCC,5,.,.,.,.,.
CC(=O)c1cccc(NC(=O)CN(C)S(=O)(=O)c2cccc3nsnc23)c1,-5,32*,-1,3,9,6
CN1CCc2cccc3c2[C@@H]1Cc1ccc(O)c(O)c1-3,23,86*,15,47,21,10
CC(=O)/C=C(\C)Nc1ccccc1O,-23,43*,-46,21,-83,-18
Cc1nnc(SCC(=O)Nc2ccc([N+](=O)[O-])cc2)n1C,16,3,5,2,-10,-6
C[C@H](OC(=O)NCc1ccc(C(F)(F)F)cc1)[C@@H]1O[C@@]2(C)CCC[C@@H]1O2,-19,.,-4,12,10,1
Cc1cccc(N2CCN(C(=O)c3ccccc3OCc3c(C)noc3C)CC2)c1C,2,.,28,2,24,18
COc1ccc(C(=O)CSc2nnc(COc3ccc(C#N)cc3)n2-c2ccccc2)cc1,-193,0,5,-12,15,-5
CCc1ccc(N=CC2=C(O)CC(c3ccco3)CC2=O)cc1 (stereo not given),37,38*,5,16,25,40
COC(=O)c1cccc(Oc2cccc(C(F)(F)F)c2)n1,8,0,6,17,18,6
COc1ccc(Nc2nc(NCCN3CCOCC3)nc(Nc3ccc(OC)cc3)n2)cc1,11,18,-14,15,12,24
O=C1S/C(=C\c2ccc(N3CCOCC3)o2)C(=O)N1Cc1c(F)cccc1Cl,97*,0,23,37,34,21
CCC1(c2ccccc2)NC(=O)N(CC(=O)Nc2ccccc2C(=O)N2CCCCC2)C1=O (stereo not given),7,.,3,22,-3,0
COc1cccc(-c2nc(NCC3CCCO3)c3ccccc3n2)c1O (stereo not given),12,9,3,28,16,5
